# From PubChem BioAssay (EPA / NIEHS)
# Active and inactive are the calls of the source. Rule for the calls: active = hit-call score of the fitted dose curve at least 0.9, where 1 is the maximum; inactive = score below 0.9.
# Experiment: ATG_NF_kB_CIS: Attagene CIS-FACTORIAL HepG2 Assay for human Nuclear Factor Kappa B (NF-kB) (AID 2282991)
# Conditions: HepG2 Attagene cis-factorial NF-kB reporter mRNA; actives raise or lower the signal
# Experimental: ATG_CIS is a cell-based, multiplexed-readout assay that uses HepG2, a human liver cell line, with measurements taken at 24 hours after chemical dosing in a 24-well plate.ATG_NF_kB_CIS is one of 52 assay component(s) measured or calculated from the ATG_CIS assay. It is designed to make measurements of mRNA induction, a form of inducible reporter, as detected with fluorescence intensity signals by Reverse transcription polymerase chain reaction (RT-PCR) and Capillary electrophoresis technology.Data from the assay component ATG_NF_kB_CIS was analyzed into 1 assay endpoint. This assay endpoint, ATG_NF_kB_CIS, was analyzed with bidirectional fitting relative to DMSO as the negative control and baseline of activity. Using a type of inducible reporter, measures of mRNA for gain or loss-of-signal activity can be used to understand the reporter gene at the transcription factor-level as they relate to the gene NFKB1. Furthermore, this assay endpoint can be referred to as a primary readout, because this assay has produced multiple assay endpoints where this one serves a reporter gene function. To generalize the intended target to other relatable targets, this assay endpoint is annotated to the dna binding intended target family, where the subfamily is NF-kappa B.
# Human liver HepG2 cells are transiently transfected with multiple reporter transcription units (MRTUs) in 6-well plates using FuGene 6 reagent (Roche; 3 ml FuGene/1 mg DNA). The MRTU constructs are regulated by a cis-regulating element (promoter). […] A major difference between the CIS and TRANS system is that in CIS activities of endogenous TFs are measured, whereas the TRANS assay evaluates changes in activities of exogenous, chimeric NR-Gal4 proteins. […] At the end of 24 hour incubation, total RNA was isolated using TriZol reagent (Invitrogen). The isolated RNA is then reverse-transcribed using oligo(dT) primer and Mo-MLV reverse transcriptase (Invitrogen) with DNAse I (Ambion) treatment for 30 min. The one-tenth of the produced cDNA was amplified by PCR using Taq DNA polymerase (Invitrogen) and two reporter sequence-specific primers. The PCR products were fluorescently labeled by primer extension with 6-arboxyfluorescein (6-FAM) 5'-labeled reporter sequence-specific primer (2 min at 95 C, 20 s at 68 C and 10 min at 72 C) and these products were digested with 5U of HpaI (New England Biolabs) for 2h at 37 C. The fragments were purified using Qiaquick PCR columns (Qiagen), analyzed on an ABI 3130xL genetic analyzer (Applied Biosystems) with peak positions identified by using a set of X-rhodamine (ROX)-labeled MapMarker1000 molecular weight standards (BioVentures). The raw capillary electrophoresis data was processed using Attagraph software (Attagene).
row,SMILES,outcome
1,CCOB(OCC)OCC,inactive
2,O=S(=O)(O)c1ccc(Nc2nc(Nc3ccc(C=Cc4ccc(Nc5nc(Nc6ccc(S(=O)(=O)O)cc6)nc(N(CCO)CCO)n5)cc4S(=O)(=O)O)c(S(=O)(=O)O)c3)nc(N(CCO)CCO)n2)cc1,inactive
3,CCC(=O)C1CC(C(C)C)CC=C1C (stereo not given),inactive
4,Cc1c(Cl)cccc1Cl,inactive
5,Cc1cc(C)n(CO)n1,inactive
6,CCCCCCC=O,inactive
7,CCCCC1CCC(=O)O1 (stereo not given),inactive
8,CCCSSCCC,inactive
9,CCOC(=O)[C@H](O)[C@@H](O)C(=O)OCC,inactive
10,CC(=O)OC1CCCCC1C(C)(C)C (stereo not given),inactive
11,COC(=O)c1ccc(C(=O)OC)c(C(=O)OC)c1,inactive
12,CCCCOC(=O)CCC(C)=O,inactive
13,Cn1cccc1,inactive
14,CCCCCOC(=O)CCCCC,inactive
15,C=Cc1ccc(OC(C)=O)cc1,inactive
16,O=C(Nc1ccccc1)c1cc(Cl)ccc1O,inactive
17,COc1nccnc1CC(C)C,inactive
18,CC(C)(CO)COC(=O)C(C)(C)CO,inactive
19,CC1=NN(c2ccc(S(=O)(=O)O)cc2)C(=O)C1N=Nc1ccccc1 (stereo not given),inactive
20,Nc1ncnc2nc[nH]c12,inactive

row,SMILES,outcome
1,[Cl][Sc]([Cl])[Cl],inactive
2,C=CC(C)(O)CC/C=C(\C)CC (stereo not given),inactive
3,CCCC(CC)c1ccccc1 (stereo not given),inactive
4,CN1CCN(C)CC1,inactive
5,O=C(Cl)c1c(Cl)c(Cl)c(C(=O)Cl)c(Cl)c1Cl,inactive
6,C/C=C/C=C/CCCCCCCO,inactive
7,CCCCCCO,inactive
8,Cc1c(C(=O)c2c[nH]n(C)c2=O)ccc(S(C)(=O)=O)c1C1=NOCC1,inactive
9,CC(C=O)c1ccccc1 (stereo not given),inactive
10,Cc1ccc(C)c(OCCCC(C)(C)C(=O)O)c1,inactive
11,COCC(=O)O,inactive
12,c1ccc2sc(SSN3CCOCC3)nc2c1,inactive
13,Cc1c[nH]c(=O)[nH]c1=O,inactive
14,Cc1noc(NS(=O)(=O)c2ccc(N)cc2)c1C,inactive
15,CC(Cl)COP(=O)(OCC(C)Cl)OCC(C)Cl (stereo not given),inactive
16,CCOC(=O)/C=C\C(=O)OCC,inactive
17,C=C(C)C(=O)OCC(O)COc1ccc(C(C)(C)c2ccc(OCC(O)COC(=O)C(=C)C)cc2)cc1 (stereo not given),inactive
18,CCOc1ccc(NC(N)=O)cc1,inactive
19,C[N+](C)(C)CCCNS(=O)(=O)C(F)(F)C(F)(F)C(F)(F)C(F)(F)C(F)(F)C(F)(F)C(F)(F)C(F)(F)F,inactive
20,CC1(C)CCC[C@]2(C)[C@H]3CC(=O)O[C@]3(C)CC[C@@H]12,inactive
